Activity calls are given as the source filed them. The calls were made as follows: active = hit-call score of the fitted dose curve at least 0.9, where 1 is the maximum; inactive = score below 0.9.

What is called AC50 is the midpoint of the concentration-response curve, whichever way the signal moves.

A short description of the test: ATG_Ets_CIS: Attagene CIS-FACTORIAL HepG2 Assay for human Erythroblast Transformation Specific (ETS) (AID 2282941). The settings on record: HepG2 ETS cis-reporter transcription, actives raise or lower the signal. As for the experimental part: ATG_CIS is a cell-based, multiplexed-readout assay that uses HepG2, a human liver cell line, with measurements taken at 24 hours after chemical dosing in a 24-well plate.ATG_Ets_CIS is one of 52 assay component(s) measured or calculated from the ATG_CIS assay. It is designed to make measurements of mRNA induction, a form of inducible reporter, as detected with fluorescence intensity signals by Reverse transcription polymerase chain reaction (RT-PCR) and Capillary electrophoresis technology.Data from the assay component ATG_Ets_CIS was analyzed into 1 assay endpoint. This assay endpoint, ATG_Ets_CIS, was analyzed with bidirectional fitting relative to DMSO as the negative control and baseline of activity. Using a type of inducible reporter, measures of mRNA for gain or loss-of-signal activity can be used to understand the reporter gene at the transcription factor-level as they relate to the gene ETS1. Furthermore, this assay endpoint can be referred to as a primary readout, because this assay has produced multiple assay endpoints where this one serves a reporter gene function. To generalize the intended target to other relatable targets, this assay endpoint is annotated to the dna binding intended target family, where the subfamily is winged helix-turn-helix.
Human liver HepG2 cells are transiently transfected with multiple reporter transcription units (MRTUs) in 6-well plates using FuGene 6 reagent (Roche; 3 ml FuGene/1 mg DNA). The MRTU constructs are regulated by a cis-regulating element (promoter). […] A major difference between the CIS and TRANS system is that in CIS activities of endogenous TFs are measured, whereas the TRANS assay evaluates changes in activities of exogenous, chimeric NR-Gal4 proteins. […] At the end of 24 hour incubation, total RNA was isolated using TriZol reagent (Invitrogen). The isolated RNA is then reverse-transcribed using oligo(dT) primer and Mo-MLV reverse transcriptase (Invitrogen) with DNAse I (Ambion) treatment for 30 min. The one-tenth of the produced cDNA was amplified by PCR using Taq DNA polymerase (Invitrogen) and two reporter sequence-specific primers. The PCR products were fluorescently labeled by primer extension with 6-arboxyfluorescein (6-FAM) 5'-labeled reporter sequence-specific primer (2 min at 95 C, 20 s at 68 C and 10 min at 72 C) and these products were digested with 5U of HpaI (New England Biolabs) for 2h at 37 C. The fragments were purified using Qiaquick PCR columns (Qiagen), analyzed on an ABI 3130xL genetic analyzer (Applied Biosystems) with peak positions identified by using a set of X-rhodamine (ROX)-labeled MapMarker1000 molecular weight standards (BioVentures). The raw capillary electrophoresis data was processed using Attagraph software (Attagene).
Consider `COc1cccc(OC)c1C(=O)O`, for which the compound was classed as inactive.
Same read-out and setting: the value for `CC(=O)Nc1c(I)c(NC(C)=O)c(I)c(C(=O)O)c1I` was “inactive”; that for `CCCCCCCCCCC1CO1` (stereo not given) was “inactive”.
In the case of `Cc1ccnc(N)c1`, the compound was called inactive.
Regarding `CC(=O)OC(C)(C)Cc1ccccc1`, the compound was classed as inactive.
`CNC(=C[N+](=O)[O-])NCCSCc1csc(CN(C)C)n1`: the result was inactive.
Same read-out and setting: next, `C[C@H]1C[C@H]2[C@@H]3CCC4=CC(=O)C=C[C@]4(C)[C@@]3(F)[C@@H](O)C[C@]2(C)[C@@]1(O)C(=O)CO`: “inactive”; `Cc1cc(O)cc(C)c1Cl`: “inactive”.
As for `CCCC(=O)OC/C=C(\C)CCC=C(C)C`, the result was inactive.
Consider `COc1c2occc2cc2ccc(=O)oc12`, for which the call was inactive.
With `CCCCCCCCCCCCCCCCCC[N+](C)(C)C`, the half-maximal activity concentration (AC50) is 16.7 µM (active).
`CCCCCC1CCCC(=O)O1` (stereo not given): the result was inactive.
For the compound `NC(N)=Nc1nc(CSCCC(N)=NS(N)(=O)=O)cs1`, the compound was called inactive.
`NCc1ccccc1`: the compound was called inactive.
As for `CCCC(=O)OC`, the result was inactive.
On to `CCO[Si](CCCN)(OCC)OCC`, for which the outcome was inactive.
With `CCCCCCOC(=O)CCCCCCCC(=O)OCCCCCC`, the call was inactive.
Same read-out and setting: the value for `O=[N+]([O-])c1ccccc1C(F)(F)F` was “inactive”; that for `O=C(O)/C=C\C(=O)O` was “inactive”; that for `COC(OC)C(C)c1ccccc1` (stereo not given) was “inactive”.
On the same count and under the same terms, the value for `O=S(=O)(O)c1cccc2ccccc12` was “inactive”; that for `O=C1NC(=O)C2CC=CCC12` (stereo not given) was “inactive”; that for `Sc1nc2ccccc2s1` was “inactive”.
In the case of `CCCCCCCC#N`, the call was inactive.
Same read-out and setting: the value for `O=C(CC(C(=O)OC1CCCCC1)S(=O)(=O)O)OC1CCCCC1` (stereo not given) was “inactive”; that for `CNC[C@H](O)[C@@H](O)[C@H](O)[C@H](O)CO` was “inactive”.
For the compound `CC=CC(=O)O`, the compound was classed as inactive.
Same read-out and setting: next, `Brc1ccc(Oc2ccc(Br)cc2)cc1`: “inactive”.
Same read-out and setting: the value for `CN(C)CCC(c1ccc(Cl)cc1)c1ccccn1` (stereo not given) was “inactive”; that for `CC1=CCCC(C)(C)C12CCC(C)O2` (stereo not given) was “inactive”; that for `CN(C)c1ccc(C(c2ccccc2)c2ccc(N(C)C)cc2)cc1` was “inactive”.
With `CCOC(=O)c1ccccc1`, the AC50 was 180 µM (active).
`CC(=O)CCc1ccccc1`: the call was inactive.
For `Cc1cccnc1`, the half-maximal activity concentration (AC50) was 165 µM (active).
Regarding `CC1(C)S[C@@H]2[C@H](NC(=O)[C@H](N)c3ccccc3)C(=O)N2[C@H]1C(=O)O`, the outcome was inactive.
Turning to `C[Si](C)(C)O[Si](C)(C)O[Si](C)(C)C`, the compound was classed as inactive.
For the compound `Cc1ccccc1S(=O)(=O)O`, the result was inactive.
For `CCc1cc(C(N)=S)ccn1`, the compound was classed as inactive.
For `COCCCN`, the compound was classed as inactive.
Regarding `O=C(O)c1cc(Cl)cc(Cl)c1O`, the result was inactive.

The values above are taken from PubChem BioAssay (EPA / NIEHS).
